PubChem BioAssay (NCATS)
Values joined by “and” are separate entries in the source; they are usually repeats but may differ in a detail not shown here. Equal entries are not always repeated. Records with an inconclusive call do not appear. Active and inactive are the calls of the source. The call rests on the fitted dose curve; in most records, active means well fitted inhibition curve with a large enough effect; inconclusive means small, poorly fitted or top-dose-only effect; inactive means flat fitted curve, though single readings scatter.

system: W2; assay: qHTS profiling for inhibitors of Plasmodium falciparum proliferation (AID 504749);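 on activity, negative = inhibition: 0% = DMSO vehicle and full inhibition = artemisinin control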; details: P. falciparum in erythrocytes, SYBR Green DNA, 72 h; series mostly up to 28.7 µM; activity, negative = inhibition: at the top concentration
Summary of the method: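 Three-day growth assay of blood-stage parasites in erythrocytes (0.3% parasitemia, 2.5% hematocrit) at 37 C, 5% CO2, quantified by SYBR Green DNA staining after overnight detergent lysis.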
Further: nearly all actives have a fitted effect of over 60% in size.
Potency means the concentration at half of the fitted maximal effect.

Row | Structure (SMILES) | activity, negative = inhibition | Potency
1 | CCCCCCCCCC(CC)c1ccc(S(=O)(=O)O)cc1 (stereo not drawn) | 2.75% (inactive) | –
2 | CC(=O)[O][Hg][c]1ccccc1 | – | 4.78 µM (active)
3 | O=[N+]([O-])c1ccc([As](=O)(O)O)cc1 | – | 4.78 µM (active)
4 | CC(=O)OCC1=C(C(=O)O)N2C(=O)[C@@H](N)[C@@H]2SC1 | -3.62% [at 12.8 µM] (inactive) | –

system: CRL-7250; assay: Cytotoxic Profiling of Annotated Libraries Using Quantitative High-Throughput Screening (AID 1296008); details: Five cell lines viability, CellTiter-Glo ATP luminescence, 48-72 h; max response: stronger effect = lower value; on max response: on the % scale 0 is the no-effect control and ±100 the full control effect
Summary of the method: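 Cytotoxicity was measured as CellTiter-Glo ATP luminescence, read after 10 min at room temperature. Compound treatment of the cells lasted 48 or 72 hr at 37 degrees Celsius in a qHTS format.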

Row | Structure (SMILES) | Potency | max response | outcome
5 | Cc1c(C(=O)c2cccc3ccccc23)c2cccc3c2n1[C@H](CN1CCOCC1)CO3 | 20.9 µM (active) | – | –
6 | CC(=O)Nc1ccc(OC[C@](C)(O)C(=O)Nc2ccc([N+](=O)[O-])c(C(F)(F)F)c2)cc1 | – | -1.8% (inactive) and -4.07% (inactive) | –
7 | CCCCCCCCCC(CC)c1ccc(S(=O)(=O)O)cc1 (stereo not drawn) | – | -1.12% (inactive) | –
8 | Nc1ccc(Sc2ccc(N)cc2)cc1 | – | -36.8% (inactive) | –
9 | CC(O)CN1CCN(CC(=O)[O-])CCN(CC(=O)[O-])CCN(CC(=O)[O-])CC1.[Gd+3] (stereo not drawn) | – | – | inactive
10 | CN1CCN(c2ccc([N+](=O)[O-])c3no[n+]([O-])c23)CC1 | – | 3.76% (inactive) and -14.8% (inactive) | –
11 | O=C(O)COc1nc(Cl)c(Cl)cc1Cl | – | -6.6% (inactive) | –
12 | CO/C=C(/C(=O)OC)c1ccccc1Oc1cc(Oc2ccccc2C#N)ncn1 | 19.3 µM (active) | – | –
13 | CS(=O)(=O)c1ccc(C(=O)C2C(=O)CCCC2=O)c([N+](=O)[O-])c1 | – | -5.31% (inactive) | –
14 | CCOP(=O)(NC(C)C)Oc1ccc(SC)c(C)c1 (stereo not drawn) | – | -0.0778% (inactive) | –
15 | COC1=C[C@@H]2[C@@H]3Cc4ccc(OC)c(O)c4[C@]2(CCN3C)CC1=O | – | – | inactive
16 | Cc1c(N)nc([C@H](CC(N)=O)NC[C@@H](N)C(N)=O)nc1C(=O)N[C@H](C(=O)N[C@@H](C)[C@H](O)[C@@H](C)C(=O)N[C@@H](C(=O)NCCc1nc(-c2nc(C(=O)NCCC[S+](C)C)cs2)cs1)[C@@H](C)O)C(O[C@H]1O[C@H](CO)[C@H](O)[C@@H](O)[C@@H]1O[C@H]1O[C@H](CO)[C@@H](O)[C@H](OC(N)=O)[C@H]1O)c1cnc[nH]1 (stereo partly drawn) | 10.5 µM (active) | – | –
17 | O=C1C=CC[C@@H]2[C@H]3CCCN4CCC[C@@H](CN12)[C@@H]34 | – | -6.72% (inactive) and -5.8% (inactive) | –
18 | CC(O)=C(C#N)C(=O)Nc1cc(Br)ccc1Br | – | 1.28% (inactive) | –
19 | O=C(NCC1CCOCC1)c1cnc(Nc2ccc(Cl)cc2Cl)nc1C(F)(F)F | – | 4.29% (inactive) and -22.6% (inactive) | –
20 | CC(C)(O)C=CC(=O)[C@](C)(O)[C@H]1[C@H](O)C[C@]2(C)[C@@H]3CC=C4[C@@H](C=C(O)C(=O)C4(C)C)[C@]3(C)C(=O)C[C@@]12C | 0.418 µM (active) | – | –
21 | C=C1C[C@H]2[C@H]3CCC(=O)[C@@]3(C)CC[C@@H]2[C@@]2(C)C=CC(=O)C=C12 | – | -22.6% (inactive) | –
22 | C/C=C(/C)C(=O)O[C@H]1C(C)=C2[C@H]([C@@H]1OC(=O)CCCCCCC)[C@@](C)(OC(C)=O)C[C@H](OC(=O)CCC)[C@@]1(O)[C@H]2OC(=O)[C@@]1(C)O | 0.0411 µM (active) | – | –
23 | C[C@@H]1[C@H](O)[C@@H](C)C=CC=CCCC=CC=CC=CC=C[C@H](O[C@H]2O[C@@H](C)[C@H](O)[C@@H](N)[C@@H]2O)CC2O[C@](O)(C[C@@H](O)[C@H](O)CC[C@@H](O)C[C@@H](O)C[C@@H](O)CC(=O)O[C@H]1C)C[C@H](O)[C@H]2C(=O)O | – | 4.08% (inactive) | –
24 | COc1ccc(CC2NCCc3cc(OC)c(OC)cc32)cc1OC (stereo not drawn) | – | -3.56% (inactive) | –

Row | Structure (SMILES) | Potency | max response | outcome
25 | C[C@H]1CCCC=CC2C[C@H](O)C[C@@H]2[C@H](O)C=CC(=O)O1 (stereo partly drawn) | – | -95.9% (inactive) | –
26 | OCCCBr | – | -6.12% (inactive) | –
27 | CC(=O)[O][Hg][c]1ccccc1 | 4.22 µM (active) | – | –
28 | CCN(CC)C(=O)c1ccc(C2=CC3(CCNCC3)Oc3cccc(O)c32)cc1 | – | 3.09% (inactive) and -1.02% (inactive) | –
29 | CC[C@H]1C=CC=CC[C@@H](C)[C@H](O)[C@@](C)(O)C(=O)[C@@H](C)[C@H](O)[C@@H](C)C(=O)[C@@H](C)[C@H](O)[C@@H](C)C=CC(=O)O[C@@H]2[C@@H](C)[C@H](CC1)O[C@]1(CC[C@H](C)[C@H](C[C@@H](C)O)O1)[C@H]2C | 18.7 µM (active) | – | –
30 | Cc1ccccc1-n1c(Cn2cnc3c(N)ncnc32)nc2cccc(C)c2c1=O | 0.833 µM (active) | – | –
31 | COc1ccc2c(c1)CN(C)CC2c1ccc(Cl)c(Cl)c1 (stereo not drawn) | – | – | inactive
32 | c1cc2c(cc1[C@H]1OC[C@H]3[C@H]1CO[C@H]3c1ccc3c(c1)OCO3)OCO2 | – | -11.7% (inactive) | –
33 | O=[N+]([O-])c1ccc([As](=O)(O)O)cc1 | – | – | inactive
34 | COCCOCCO | – | -4.64% (inactive) | –
35 | CC(N[C@H]1C[C@H]1c1ccccc1)c1ccc2c(c1)OCCO2 (stereo partly drawn) | – | 1.35% (inactive) and -26.3% (inactive) | –
36 | CC(=O)OCC1=C(C(=O)O)N2C(=O)[C@@H](N)[C@@H]2SC1 | – | – | inactive
37 | COc1ccc2c(c[n+](C)c3c4cc5c(cc4ccc23)OCO5)c1OC | 16.6 µM (active) | – | –
38 | Cc1nc(-c2ccc(-c3ccc(C(=O)N4CCc5cc6c(cc54)C4(CCN(C)CC4)CO6)cc3)c(C)c2)no1 | – | -11.3% (inactive) | –
39 | CC(C)(C)C(O)C(Oc1ccc(Cl)cc1)n1cncn1 (stereo not drawn) | – | – | inactive
40 | Cc1c(C(=O)Nc2cccc(C(F)(F)F)c2)cc(-c2ccccc2)n1CCCN1CCOCC1 | – | -26% (inactive) and -3.59% (inactive) | –
41 | O=C1CCC[C@@H]2[C@H]3CCCN4CCC[C@@H](CN12)[C@@H]34 | – | 0.603% (inactive) | –
42 | O=C1C(I)=CC(=C(c2cc(I)c(O)c(I)c2)c2ccccc2C(=O)O)C=C1I | – | – | inactive
43 | CC(C)(C)NC[C@H](O)c1ccc(O)cc1Cl | – | -2.25% (inactive) | –
